{"source": "ChEMBL document CHEMBL1157539", "about": "“Thousands of chemical starting points for antimalarial lead identification” (Nature, 2010)", "data": [{"tested_on": "HepG2", "experiment": "GSK_TCMDC: Percent inhibition of human HepG2 cell line. Test compounds present at 10uM.", "type": "functional", "units": {"Inhibition": "%"}, "values": [{"smiles": "O=C(c1cc(-c2ccco2)n[nH]1)N1CCN(S(=O)(=O)c2ccc(Br)cc2)CC1", "Inhibition": 1}, {"smiles": "CN1CCC(Oc2ccc(Nc3nccc(NCC(O)c4ccccc4)n3)cc2Cl)CC1", "note": "(stereo not given)", "Inhibition": 46}, {"smiles": "O=C(Nc1cccnc1)c1cn(-c2ccccc2)nc1-c1cccs1", "Inhibition": 3}, {"smiles": "CCN(CCCN1CCCCC1)c1cc(C)nc(Nc2ccc(C)c(F)c2)n1.O=C(O)C(F)(F)F", "Inhibition": 20}, {"smiles": "CC(C)(C)Nc1cc(C(=O)N[C@@H](Cc2ccccc2)[C@H](O)CNC2CCOCC2)cc(N2CCCCS2(=O)=O)c1", "Inhibition": 0}, {"smiles": "CC(C)n1ncc2c(C(=O)N3CCCc4ccccc43)cc(-c3ccccc3)nc21", "Inhibition": 5}, {"smiles": "COc1ccc(Nc2nccc(N3CCC(NC(=O)Nc4cccc(C(C)=O)c4)C3)n2)cc1", "note": "(stereo not given)", "Inhibition": 29}, {"smiles": "CN(C)C(CNC(=O)c1cc(-c2ccncc2)c(-c2ccc(NC(=O)Nc3ccccc3)cc2)o1)c1ccccc1.O=C(O)C(F)(F)F", "note": "(stereo not given)", "Inhibition": 19}, {"smiles": "Cc1cc(=O)c(-c2ccc(Oc3cccc(Cl)c3)cc2)c(C)[nH]1", "Inhibition": 23}, {"smiles": "CCOC(=O)CC[C@H](NC(=O)c1ccc(NS(=O)(=O)c2ccc(-c3cnc(N)[nH]c3=O)cc2)cc1)C(=O)OCC", "Inhibition": 5}, {"smiles": "Cc1cc(Cl)ccc1NC(=O)Nc1ccc2nccc(N3CCN(C)CC3)c2c1", "Inhibition": 0}, {"smiles": "Cl.N=C(N)Nc1ccc(CCc2ccc(NC(=N)N)cc2)cc1", "Inhibition": 57}, {"smiles": "CCCC(C)N(Cc1ccc(C(C)(C)C)cc1)C(=O)c1cccc(C#N)c1", "note": "(stereo not given)", "Inhibition": 14}, {"smiles": "CCC[C@@H]([C@@H](CC1CCCCC1)C(=O)N[C@H](C(=O)Nc1nccs1)C(C)(C)SC)N(O)C=O", "Inhibition": 51}, {"smiles": "CCOC(=O)CCCCOc1c(OC)cc(Cc2cnc(N)nc2N)cc1OC", "Inhibition": 0}, {"smiles": "O=C(Nc1cc2cc(-c3ccc(CN4CCCCC4)cc3)ccc2n2cnnc12)NC1CCCC1", "Inhibition": 78}, {"smiles": "COc1cc(Cc2cnc(N)nc2N)c2c(c1OC)OC(C)C=C2", "note": "(stereo not given)", "Inhibition": 0}, {"smiles": "CCOc1ccc(C(C)NC(=O)Nc2ccccc2)cc1OCC", "note": "(stereo not given)", "Inhibition": 14}, {"smiles": "CC1CN(Cc2ccccc2)CCN1c1ccc(NC(=O)c2ccc(F)cc2)cc1.O=C(O)C(F)(F)F", "note": "(stereo not given)", "Inhibition": 0}, {"smiles": "CCCCn1c(N)c(N(Cc2ccco2)C(=O)C=Cc2cc(OC)c3c(c2)OCCO3)c(O)nc1=O", "Inhibition": 4}, {"smiles": "COc1ccc(-n2ccnc2SCC(=O)Nc2cc(Cl)ccc2OC)c(OC)c1", "Inhibition": 0}, {"smiles": "C=C[C@H]1CN(CCCCCCC)CC[C@H]1CC(=O)Nc1cnnc2ccc(OC)cc12.O=C(O)C(=O)O", "Inhibition": 12}, {"smiles": "CC(C)c1ccc(CN2CCCCC(NC(=O)c3cc(-c4ccccc4F)cs3)C2)cc1.O=C(O)C(F)(F)F", "note": "(stereo not given)", "Inhibition": 18}, {"smiles": "N#Cc1ccc(/C=C/C(=O)NCCCCCN2CCN(C(=O)Nc3ccc(Cl)c(C(F)(F)F)c3)CC2)cc1", "Inhibition": 42}, {"smiles": "COc1ccc(CNC2CCN(C)CC2)cc1-c1ccc(S(=O)(=O)NCc2ccccc2)s1.O=C(O)C(F)(F)F", "Inhibition": 62}, {"smiles": "O=C1Nc2cccc3c2C1(CCCCN1CCC(c2c(-c4ccccc4)[nH]c4ccccc24)CC1)CCC3", "note": "(stereo not given)", "Inhibition": 18}, {"smiles": "CCCNCc1ccc(-c2ccc(CN(C(=O)c3nn(-c4ccccc4)nc3C)C3CCOCC3)cc2)nc1.O=C(O)C(F)(F)F", "Inhibition": 14}, {"smiles": "Br.Oc1ccc(CCNCCCCNCCc2ccc(Cl)cc2)cc1O", "Inhibition": 33}, {"smiles": "NS(=O)(=O)c1cccc(-c2ccc3nccc(-c4cccc(S(N)(=O)=O)c4)c3c2)c1", "Inhibition": 40}, {"smiles": "Cc1cccc(NC(=O)NC2CCN(CCCCCNC(=O)/C=C/c3ccc(Cl)c(Cl)c3)CC2)c1", "Inhibition": 34}, {"smiles": "O=C(Nc1ccccc1Br)c1cn(-c2ccccc2)nc1-c1cccc([N+](=O)[O-])c1", "Inhibition": 7}, {"smiles": "CCCc1cc(N2CCC(c3ccccc3)(N3CCCCC3)CC2)nc(Nc2ccc(OC)cc2)n1", "Inhibition": 13}, {"smiles": "Br.CC1(C)NC(N)=NC(=N)N1OCCCOc1ccccc1N", "Inhibition": 70}, {"smiles": "COc1ccccc1CNc1ncc(-c2ccsc2)c(-c2nccs2)n1", "Inhibition": 14}, {"smiles": "Cc1cc(N[C@@H](Cc2ccccc2)C(=O)NCCc2ccccc2)nc(NCCc2ccccc2)n1.O=C(O)C(F)(F)F", "Inhibition": 0}, {"smiles": "CCOC(=O)NCC(=O)Nc1cccc(-c2cccc(-c3nc4cc(C(F)(F)F)ccc4[nH]3)c2)c1", "Inhibition": 59}, {"smiles": "O=C(NCCCCN1CCN(c2ccc3c(c2)CCC3)CC1)c1ccc(NC(=O)c2ccc(Cl)cc2)cc1", "Inhibition": 38}, {"smiles": "Cc1noc(C)c1S(=O)(=O)N(C)Cc1ccc(-c2ccc(Cl)cc2)o1", "Inhibition": 10}, {"smiles": "COc1ccc2ncc(F)c([C@@H](O)CN3CCC(NCc4ccc5c(c4)NCCS5)CC3)c2n1.Cl", "Inhibition": 77}, {"smiles": "COc1ccccc1C1CCN(C2CCC(NC(=O)/C=C/c3cc(C(F)(F)F)ccc3F)CC2)CC1", "note": "(stereo not given)", "Inhibition": 39}]}]}
